Measurements from PubChem BioAssay (NCATS).
Where “and” joins values, the source holds several entries; their conditions need not be identical. Identical values can stand only once. A number with no mark means an inactive call. Inconclusive results are not listed. Where a call stands in place of a potency, no number is given. Calls of active or inactive are those of the source. Unless noted, calls follow the shape of the dose curve; as a rule, active = well fitted curve in the direction sought with a large enough effect; inconclusive = small, poorly fitted or top-dose-only effect, or another doubt; inactive = no such curve, though single readings can be large; an effect the other way counts as inactive or inconclusive.

What was measured:
[1] = molecular target: Glucocorticoid receptor (Homo sapiens) (UniProt P04150); test: GR-GFP Redistribution (AID 450;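 active = compounds whose dose series gives a full or clear partial fitted curve of increased nuclear translocation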; also: potency is read from the fitted curve at half-maximal effect); details: U2OS GR-GFP nuclear translocation, laser cytometry, 2 h
[2] = molecular target: Glucocorticoid receptor (Homo sapiens) (UniProt P04150); test: GR-EFC Redistribution (AID 451; calls by dose curve; also: potency is read from the fitted curve at half-maximal effect); details: CHO-K1 GR-EFC translocation, beta-gal luminescence, 2 h
Outline: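 CHO-K1 cells stably expressing nuclear-localized β-gal enzyme acceptor and GR fused C-terminally to the enzyme donor fragment; ligand-driven nuclear translocation restores β-gal by complementation. Compounds titrated up to 46 uM final, 2 h at 37 °C; luminescence read.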

[3] = molecular target: 3',5'-cyclic-AMP phosphodiesterase 4B (Homo sapiens) (UniProt Q07343); test: qHTS Assay for Inhibitors of PDE-IV (AID 607; active = well fitted activation curve with a large enough effect in the main read-out, with a control signal flat, not every such curve was filed as active)
Outline: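 Live HEK293 cells with a modified cyclic nucleotide-gated (CNG) channel report intracellular cAMP via membrane-potential dye fluorescence (ex 535/em 590 nm). Endogenous PDE-IV was targeted. Compounds were tested at up to 22.9 uM final; RO 20-1724 100 uM served as control.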

[4] = molecular target: Mitogen-activated protein kinase 10 (Mus musculus) (UniProt Q61831); test: JNK3 AlphaScreen Assay (AID 530; active = well fitted curve in either direction with a large enough effect, not every such curve was filed as active;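 also: kinase came from lysate of stimulated human HepG2 cells; signal reports phosphorylation of biotinylated GST-cJun 1-79 at Ser73 with 10 µM ATP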)
Outline: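 JNK3 came from HepG2 lysates pre-activated with IL-1beta and TNF-alpha and phosphorylated biotinylated GST-cJun (1-79) at 10 uM ATP, pH 7.6, room temperature. Compounds were titrated. AlphaScreen signal used anti-phospho-cJun (Ser73) antibody.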

[5] = molecular target: Guanine nucleotide-binding protein G(i) subunit alpha-1 (Homo sapiens) (UniProt P63096); test: qHTS Assay for Inhibitors of RGS12 GoLoco Motif Activity (Green Fluorophore) (AID 879);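 also: negative values mean loss of peptide binding seen as reduced polarization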
Outline: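 Fluorescence polarization assay: 50 nM Gαi1 with 10 nM FITC-labeled RGS12 GoLoco peptide in 10 mM Tris pH 7.5, 150 mM NaCl, 0.1 mM GDP, 0.05% NP40, 10 min at room temperature with compound.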

[6] = Cell Viability - N2a (AID 540); details: N2a mouse neuroblastoma cell viability; activity change, negative = cytotoxicity: at 92.2 µM (top of the series); also: nearly all actives have a fitted effect of over 45% in size
Outline: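 Mouse neuroblastoma N2a cells (1500/well) were preincubated 5 hr at 37 °C, then exposed to compounds for 40 hr at 37 °C in complete medium. Viability was read as intracellular ATP by CellTiter-Glo luminescence; AC50 from Hill fits.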

[7] = Cell Viability - HUV-EC-C (AID 542); also: nearly all actives have a fitted effect of over 35% in size
Outline: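 HUV-EC-C normal human vascular endothelial cells, 1000 cells/well, pre-incubated 5 hr at 37 °C, then exposed to compounds for 40 hr at 37 °C in complete medium. Viability measured as intracellular ATP by CellTiter-Glo luminescence; AC50 from Hill fits.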

[8] = Cell Viability - H-4-II-E (AID 543); also: nearly all actives have a fitted effect of over 35% in size
Outline: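 Rat hepatoma H-4-II-E cells (1500/well) were plated, incubated 5 hr at 37 °C, then exposed to compounds for 40 hr at 37 °C. Cellular ATP was read by CellTiter-Glo luminescence; AC50 came from Hill-equation fits of concentration-response data.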

[9] = Cell Viability - SH-SY5Y (AID 544); also: nearly all actives have a fitted effect of over 55% in size
Outline: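 Human neuroblastoma SH-SY5Y cells (1500/well) in complete medium were exposed to compounds for 40 hr at 37 °C; intracellular ATP was then quantified by CellTiter-Glo luminescence after 20 min at room temperature. AC50 came from Hill-equation concentration-response fits.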

[10] = Cell Viability - Renal Proximal Tubule (AID 545); also: nearly all actives have a fitted effect of over 40% in size
Outline: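 Primary rat renal proximal tubule cells (1000/well) were treated with compounds for 40 hr at 37 °C in complete medium. Intracellular ATP was measured by CellTiter-Glo luminescence, and AC50 values came from Hill-equation fits of concentration-response data.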

[11] = Cell Viability - Mesenchymal (AID 546);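 also: cells exposed to compound for 40 hours before reading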
Outline: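 Normal human renal glomerulus-derived kidney mesenchymal cells, 1000 per well in complete medium, were treated with compounds for 40 hr at 37 °C. Viability was read as intracellular ATP by CellTiter-Glo luminescence; AC50 values came from Hill-equation fits of qHTS concentration-response data.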

[12] = Cellular Toxicity (caspase-3) HepG2 (AID 654);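 also: cells exposed to compound for 16 hours before reading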
Outline: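 HepG2 cells (1500/well) in complete medium were treated with compounds for 16 hr at 37 °C. Caspase-3/7 activity was then read as luminescence from peptide-aminoluciferin cleavage. AC50 came from Hill fits, normalized to DMSO and 100 uM tamoxifen.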

[13] = Cellular Toxicity (caspase-3) Jurkat (AID 655);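 also: cells exposed to compound for 16 h at 37 °C before reading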
Outline: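 Jurkat cells (5000/well) in complete medium were treated with compounds for 16 hr at 37 °C, then Caspase-Glo 3/7 luminescence was read after 20 min at room temperature. Data normalized to DMSO (basal) and 100 uM tamoxifen (100%); AC50 from Hill fit.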

[14] = Cellular Toxicity (caspase-3) SHSY5Y (AID 657)
Outline: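 SH-SY5Y human neuroblastoma cells (1500/well) were treated with compounds for 16 h at 37 °C, then Caspase-Glo 3/7 luminescence was read after 1 h at room temperature. Data normalized to DMSO and 10 uM staurosporine; AC50 from Hill fits.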

[15] = Cellular Toxicity (caspase-3) BJ (AID 658)
Outline: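 Luminescent aminoluciferin-substrate cleavage reports caspase 3/7 activity in normal human BJ fibroblasts after 16 hr compound exposure at 37 °C. Normalized to DMSO (basal) and 10 uM staurosporine (100%); AC50 from Hill fit of concentration-response.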

[16] = Cellular Toxicity (caspase-3) SK-N-SH (AID 661)
Outline: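 SK-N-SH human neuroblastoma cells (1500/well) were treated with compounds for 16 hr at 37 °C in complete medium; caspase 3/7 activity was read by Caspase-Glo luminescence. AC50 came from Hill fits of data normalized to DMSO and 10 uM staurosporine.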

[17] = Cellular Toxicity (caspase-3) H-4-II-E (AID 663);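 also: cells exposed to compound for 16 hr before readout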
Outline: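 Luminescence from caspase-cleaved aminoluciferin substrate, read 20 min after reagent addition, reports caspase 3/7 activation in rat H-4-II-E cells after 16 hr compound exposure. Normalized to DMSO (basal) and 100 uM tamoxifen (100%); AC50 from Hill fits.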

[18] = Cellular Toxicity (caspase-3) Hek293 (AID 664);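 also: cells exposed to compound for 16 h at 37 °C before readout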
Outline: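 HEK293 cells were exposed to compounds in complete medium for 16 hr at 37 °C, then caspase-3/7 activity was read by Caspase-Glo 3/7 luminescence after 20 min at room temperature. Data normalized to DMSO and 100 uM tamoxifen; AC50 from Hill fits.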

[19] = Cellular Toxicity (caspase-3) N2a (AID 665);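 also: compound exposure lasted 16 h at 37 °C before readout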
Outline: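 Mouse N2a neuroblastoma cells (1500/well) were treated with compounds for 16 h at 37 °C, then caspase-3/7 activity was read by Caspase-Glo luminescence after 1 h at room temperature. Data were normalized to DMSO and 10 uM staurosporine; AC50 from Hill fits.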

[20] = Cellular Toxicity (caspase-3) NIH 3T3 (AID 666)
Outline: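 Mouse NIH 3T3 fibroblasts (1000 cells/well) were treated with compound for 16 hr at 37°C in complete medium; caspase-3/7 activity was read by Caspase-Glo luminescence. Normalized to DMSO and 100 uM tamoxifen; AC50 from Hill fits.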

Chain of 3',5'-cyclic-AMP phosphodiesterase 4B (Homo sapiens) (Q07343 whole entry, looked up): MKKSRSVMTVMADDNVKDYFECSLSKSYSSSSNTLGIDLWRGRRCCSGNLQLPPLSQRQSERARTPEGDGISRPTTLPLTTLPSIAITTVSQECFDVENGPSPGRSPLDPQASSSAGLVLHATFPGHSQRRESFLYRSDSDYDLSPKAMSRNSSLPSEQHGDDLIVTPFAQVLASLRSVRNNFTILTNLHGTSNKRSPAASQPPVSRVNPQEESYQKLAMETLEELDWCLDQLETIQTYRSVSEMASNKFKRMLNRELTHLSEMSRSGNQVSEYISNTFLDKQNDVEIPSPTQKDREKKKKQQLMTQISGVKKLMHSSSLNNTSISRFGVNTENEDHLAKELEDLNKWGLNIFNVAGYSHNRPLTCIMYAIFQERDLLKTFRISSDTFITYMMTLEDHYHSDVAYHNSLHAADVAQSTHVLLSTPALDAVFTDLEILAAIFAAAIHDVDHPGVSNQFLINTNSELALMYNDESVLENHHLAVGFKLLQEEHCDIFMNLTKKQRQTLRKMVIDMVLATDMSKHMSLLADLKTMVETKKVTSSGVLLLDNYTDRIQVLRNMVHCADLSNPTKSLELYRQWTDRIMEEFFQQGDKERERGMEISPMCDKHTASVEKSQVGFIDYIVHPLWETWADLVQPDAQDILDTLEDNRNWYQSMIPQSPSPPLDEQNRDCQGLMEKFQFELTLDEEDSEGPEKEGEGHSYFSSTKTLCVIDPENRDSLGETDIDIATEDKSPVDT
Chain of Glucocorticoid receptor (Homo sapiens) (P04150 whole entry, looked up, the tested form may be a part): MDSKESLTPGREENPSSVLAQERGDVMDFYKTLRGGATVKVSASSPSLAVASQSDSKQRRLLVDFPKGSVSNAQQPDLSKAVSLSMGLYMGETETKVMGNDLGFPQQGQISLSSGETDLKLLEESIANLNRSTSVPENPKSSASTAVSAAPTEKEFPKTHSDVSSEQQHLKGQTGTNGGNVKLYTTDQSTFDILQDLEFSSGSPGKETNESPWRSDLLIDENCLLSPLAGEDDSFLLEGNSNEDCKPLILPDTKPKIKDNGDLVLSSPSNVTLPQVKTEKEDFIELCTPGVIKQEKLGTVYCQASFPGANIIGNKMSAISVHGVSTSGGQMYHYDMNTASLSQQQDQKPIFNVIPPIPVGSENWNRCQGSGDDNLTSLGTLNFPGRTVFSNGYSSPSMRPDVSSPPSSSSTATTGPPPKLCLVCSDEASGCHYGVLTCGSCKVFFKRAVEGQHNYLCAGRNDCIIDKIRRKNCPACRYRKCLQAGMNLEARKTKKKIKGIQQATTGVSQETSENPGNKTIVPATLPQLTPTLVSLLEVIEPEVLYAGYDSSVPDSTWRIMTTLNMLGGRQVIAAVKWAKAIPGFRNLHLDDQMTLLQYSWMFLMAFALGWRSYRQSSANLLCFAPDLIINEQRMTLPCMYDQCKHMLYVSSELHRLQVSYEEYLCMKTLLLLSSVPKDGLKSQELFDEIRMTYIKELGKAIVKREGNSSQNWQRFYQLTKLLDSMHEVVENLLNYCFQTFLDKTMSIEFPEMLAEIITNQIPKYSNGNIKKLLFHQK
Chain of Guanine nucleotide-binding protein G(i) subunit alpha-1 (Homo sapiens) (P63096 whole entry, looked up): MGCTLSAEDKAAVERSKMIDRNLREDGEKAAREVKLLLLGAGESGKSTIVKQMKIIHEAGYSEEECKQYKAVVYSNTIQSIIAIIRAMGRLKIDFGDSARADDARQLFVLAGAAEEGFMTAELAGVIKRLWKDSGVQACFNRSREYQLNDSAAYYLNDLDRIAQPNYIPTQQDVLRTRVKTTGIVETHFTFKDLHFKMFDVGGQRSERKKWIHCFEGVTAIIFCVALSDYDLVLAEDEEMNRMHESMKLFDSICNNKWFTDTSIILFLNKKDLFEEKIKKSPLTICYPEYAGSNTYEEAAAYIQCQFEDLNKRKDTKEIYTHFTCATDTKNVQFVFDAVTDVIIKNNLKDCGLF

Which results are given for `CC1=C(CC(=O)O)c2cc(F)ccc2/C1=C\c1ccc(S(C)=O)cc1` (stereo unspecified)?
Potency [1]: > 46 µM and > 20.6 µM; Potency [2]: > 46 µM and > 20.6 µM; outcome [3]: inactive

Which results are given for `CN(C)CCCN1c2ccccc2CCc2ccccc21`?
Potency [4]: inactive; outcome [5]: inactive

For `C[C@]12CC[C@@H]3c4ccc(O)cc4CC[C@H]3[C@@H]1CCC2=O`, which outcome [5] is on record?
Its outcome is “inactive”.

With `c1ccc2c(CC3=NCCN3)cccc2c1` as the molecule, how does the Potency [4] read?
The Potency was “inactive”.

And the outcome [3]?
The outcome was “inactive”.

Which Potency [4] does the source give for `COc1ccccc1O` here?
The Potency was “inactive”.

And the activity change, negative = cytotoxicity [6]?
Its activity change, negative = cytotoxicity is 1.24% and 7.3% and 7.13%.

What about the Potency [7] of the same molecule?
Its Potency is “inactive”.

And the Potency [8]?
The Potency was “inactive”.

And the Potency [9]?
Its Potency is “inactive”.

What about the Potency [10] of the same molecule?
The Potency was “inactive”.

And the outcome [11]?
Its outcome is “inactive”.

What about the Potency [12] of the same molecule?
Its Potency is “inactive”.

What about the Potency [13] of the same molecule?
The Potency was “inactive”.

And the outcome [14]?
The outcome was “inactive”.

And the outcome [15]?
Its outcome is “inactive”.

And the outcome [16]?
The outcome was “inactive”.

What about the outcome [17] of the same molecule?
Its outcome is “inactive”.

And the outcome [18]?
Its outcome is “inactive”.

What about the outcome [19] of the same molecule?
Its outcome is “inactive”.

What about the outcome [20] of the same molecule?
The outcome was “inactive”.

With `O=C1O[C@H]([C@@H](O)CO)C(O)=C1O` as the molecule, how does the Potency [4] read?
Its Potency is “inactive”.

And the activity change, negative = cytotoxicity [6]?
The activity change, negative = cytotoxicity was 3.88%.

What about the Potency [7] of the same molecule?
The Potency was “inactive”.

And the Potency [8]?
The Potency was “inactive”.

What about the Potency [9] of the same molecule?
Its Potency is “inactive”.

And the Potency [10]?
The Potency was “inactive”.

What about the outcome [11] of the same molecule?
The outcome was “inactive”.

What about the Potency [12] of the same molecule?
The Potency was “inactive”.

And the Potency [13]?
Its Potency is “inactive”.

What about the outcome [14] of the same molecule?
The outcome was “inactive”.

And the outcome [15]?
The outcome was “inactive”.

What about the outcome [16] of the same molecule?
Its outcome is “inactive”.

And the outcome [17]?
The outcome was “inactive”.

What about the outcome [18] of the same molecule?
The outcome was “inactive”.

What about the outcome [19] of the same molecule?
The outcome was “inactive”.

And the outcome [20]?
The outcome was “inactive”.

Which results are given for `CCCCN1CCCC[C@H]1C(=O)Nc1c(C)cccc1C`?
Potency [4]: inactive; outcome [3]: inactive

What does the source list for `O=C(CCCN1CCN(c2ccccn2)CC1)c1ccc(F)cc1`?
Potency [4]: inactive; outcome [3]: inactive

Which results are given for `CC1(C)[C@@H]2CC[C@@]1(C)C(=O)C2`?
Potency [4]: inactive; activity change, negative = cytotoxicity [6]: 2.78%; Potency [7]: inactive; Potency [8]: inactive; Potency [9]: inactive; Potency [10]: inactive; outcome [11]: inactive; Potency [12]: inactive; Potency [13]: inactive; outcome [14]: inactive; outcome [15]: inactive; outcome [16]: inactive; outcome [17]: inactive; outcome [18]: inactive; outcome [19]: inactive; outcome [20]: inactive

For `OCc1cc(C(O)CNCCCCCCOCCCCc2ccccc2)ccc1O` (stereo unspecified), which outcome [5] is on record?
The outcome was “inactive”.

Which results are given for `CCCCCCCCCCCCOS(=O)(=O)O`?
Potency [4]: inactive; activity change, negative = cytotoxicity [6]: -3.87% and -0.403%; Potency [7]: inactive; Potency [8]: inactive; Potency [9]: inactive; Potency [10]: inactive; outcome [11]: inactive; Potency [12]: inactive; Potency [13]: inactive; outcome [14]: inactive; outcome [15]: inactive; outcome [16]: inactive; outcome [17]: inactive; outcome [18]: inactive; outcome [19]: inactive; outcome [20]: inactive

What does the source list for `CC(C)C(=O)c1c(C(C)C)nn2ccccc12`?
Potency [4]: inactive; outcome [5]: inactive

Which results are given for `COc1ccc(Cl)cc1C(=O)NCCc1ccc(S(=O)(=O)NC(=O)NC2CCCCC2)cc1`?
Potency [4]: inactive; outcome [3]: inactive; outcome [5]: inactive

Which Potency [1] does the source give for `C[C@]12C[C@H](O)[C@H]3[C@@H](CCC4=CC(=O)CC[C@@]43C)[C@@H]1CC[C@@H]2C(=O)CO` here?
The Potency was 0.00593 µM (active).

And the Potency [7]?
The Potency was “inactive”.

What about the Potency [9] of the same molecule?
Its Potency is “inactive”.

And the outcome [11]?
The outcome was “inactive”.

And the Potency [12]?
The Potency was “inactive”.

What about the Potency [13] of the same molecule?
Its Potency is “inactive”.

And the outcome [14]?
The outcome was “inactive”.

And the outcome [15]?
The outcome was “inactive”.

And the outcome [16]?
Its outcome is “inactive”.

What about the outcome [17] of the same molecule?
Its outcome is “inactive”.

What about the outcome [18] of the same molecule?
Its outcome is “inactive”.

What about the outcome [19] of the same molecule?
Its outcome is “inactive”.

What about the outcome [20] of the same molecule?
Its outcome is “inactive”.

Which Potency [4] does the source give for `Cc1cc2nc3c(=O)[nH]c(=O)nc-3n(C[C@H](O)[C@H](O)[C@H](O)CO)c2cc1C` here?
The Potency was “inactive”.

And the activity change, negative = cytotoxicity [6]?
The activity change, negative = cytotoxicity was 0.316%.

What about the Potency [7] of the same molecule?
Its Potency is “inactive”.

What about the Potency [8] of the same molecule?
Its Potency is “inactive”.

And the Potency [9]?
The Potency was “inactive”.

And the Potency [10]?
Its Potency is “inactive”.

And the outcome [11]?
The outcome was “inactive”.

And the Potency [12]?
Its Potency is “inactive”.

And the Potency [13]?
The Potency was “inactive”.

What about the outcome [14] of the same molecule?
The outcome was “inactive”.

And the outcome [15]?
The outcome was “inactive”.

What about the outcome [16] of the same molecule?
The outcome was “inactive”.

And the outcome [17]?
Its outcome is “inactive”.

What about the outcome [18] of the same molecule?
The outcome was “inactive”.

And the outcome [19]?
Its outcome is “inactive”.

What about the outcome [20] of the same molecule?
Its outcome is “inactive”.

Which Potency [1] does the source give for `Cc1cc(N)c2ccccc2[n+]1CCCCCCCCCC[n+]1c(C)cc(N)c2ccccc21` here?
Its Potency is > 46 µM and > 20.6 µM.

What about the Potency [2] of the same molecule?
The Potency was > 46 µM and > 20.6 µM.

And the Potency [4]?
Its Potency is “inactive”.

And the outcome [3]?
Its outcome is “inactive”.

What about the outcome [5] of the same molecule?
Its outcome is “inactive”.
